Experiment in all cases: qHTS profiling for inhibitors of Plasmodium falciparum proliferation (AID 504749); further: nearly all actives have a fitted effect of over 60% in size
Common to all, as to settings: P. falciparum in erythrocytes, SYBR Green DNA, 72 h; series mostly up to 28.7 µM
In general terms: Quantitative high-throughput screening tests each substance at several concentrations.

The subject of one assay is AA1029. Summed up:
(§1)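 P. falciparum-infected erythrocytes (0.3% parasitemia, 2.5% hematocrit) incubated with compound 72 h at 37 C, 5% CO2. Parasite DNA detected by SYBR Green after lysis, overnight at room temperature; normalised to 0.29 uM artemisinin and DMSO.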

A further assay deals with ATS95. Summed up: as §1
The next assay relates to C2A. Summed up: as §1
The next assay concerns CP211. Put shortly: as §1
For a further assay, the system named is CP215. Put shortly:
as §1

A further assay has as its system CP217. Summed up: as §1
The next assay relates to CP250. Summed up: as §1
A further assay relates to CP252. Put shortly:
as §1

The subject of the next assay is CP256. Summed up:
as §1

The next assay deals with CP260. Summed up:
as §1

The test system of the next assay is CP262. Put shortly:
as §1

In a further assay the test system is CP265. Put shortly:
as §1

The subject of a further assay is CP291. Summed up: as §1
Another assay concerns CP315. Put shortly:
as §1

The subject of the next assay is Dd2. Put shortly:
as §1

The next assay concerns FAB9. Summed up:
as §1

Another assay has as its system ICS. Put shortly:
as §1

The next assay relates to N140. Summed up:
as §1

A further assay deals with SC27B. Summed up:
as §1

The subject of the next assay is TAB165. Put shortly:
as §1

Results filed as inconclusive are left out. Activity calls are given as the source filed them. The call rests on the fitted dose curve; in most records, active means well fitted inhibition curve with a large enough effect; inconclusive means small, poorly fitted or top-dose-only effect; inactive means flat fitted curve, though single readings scatter.
Potency means the concentration at half of the fitted maximal effect.

Consider `CC[C@@H]1/C=C(\C)C[C@H](C)C[C@H](OC)[C@H]2O[C@@](O)(C(=O)C(=O)N3CCCC[C@H]3C(=O)O[C@H](/C(C)=C/[C@@H]3CC[C@H](Cl)[C@H](OC)C3)[C@H](C)[C@@H](O)CC1=O)[C@H](C)C[C@@H]2OC`, for which the Potency result in the assay with AA1029, in the assay with ATS95, in the assay on C2A, in the assay with CP211, in the assay with CP215 and in the assay on CP217 was “inactive” throughout. The Potency result with CP250, in the assay on CP252, in the assay with CP256, in the assay with CP260, in the assay on CP262 and in the assay on CP265 was “inactive” throughout. Further, the Potency result in the assay with CP291, in the assay with CP315, with Dd2, in the assay on FAB9, in the assay with ICS and with N140 was “inactive” throughout. The Potency entry in the assay on SC27B and in the assay on TAB165 was “inactive” each time.
In the case of `NC[C@@H]1O[C@H](OC2[C@@H](CO)O[C@@H](OC3[C@H](O)[C@H](N)C[C@H](N)[C@H]3OC3O[C@H](CO)[C@@H](O)[C@H](O)[C@@H]3N)[C@H]2O)C(N)[C@H](O)[C@@H]1O` (stereo not given in full), the Potency result with AA1029, in the assay with ATS95, with C2A, with CP211, in the assay on CP215 and in the assay on CP217 was “inactive” throughout. Besides, the Potency result in the assay with CP250, in the assay on CP252, in the assay on CP256, with CP260, in the assay on CP262 and in the assay on CP265 was “inactive” throughout. Also, the Potency result in the assay with CP291, in the assay with CP315, in the assay with Dd2, in the assay on FAB9, in the assay with ICS and in the assay with N140 was “inactive” each time. Also, the Potency entry with SC27B and in the assay on TAB165 was “inactive” throughout.
On to `COc1cccc(OC)c1C(=O)NC1C(=O)N2C1SC(C)(C)C2C(=O)O` (stereo not given), for which the Potency result in the assay on AA1029, with ATS95, in the assay on C2A, with CP211, in the assay with CP215 and with CP217 was “inactive” throughout. The Potency result in the assay on CP250, in the assay on CP252, with CP256, with CP260, in the assay with CP262 and in the assay on CP265 was “inactive” each time. Further, the Potency result with CP291, in the assay on CP315, in the assay on Dd2, in the assay with FAB9, with ICS and in the assay with N140 was “inactive” in each case. The Potency entry with SC27B and in the assay on TAB165 was “inactive” in each case.
As for `CC(=O)OCC(=O)[C@@]1(O)CCC2C3CCC4=CC(=O)C=CC4(C)C3C(O)C[C@]21C` (stereo not given in full), the Potency entry in the assay with AA1029, with ATS95, in the assay on C2A, in the assay with CP211, in the assay with CP215 and in the assay on CP217 was “inactive” throughout. Also, the Potency result in the assay on CP250, in the assay on CP252, with CP256, in the assay on CP260, with CP262 and in the assay on CP265 was “inactive” each time. Besides, the Potency entry in the assay with CP291, in the assay on CP315, in the assay with Dd2, in the assay with FAB9, in the assay on ICS and with N140 was “inactive” each time. The Potency entry in the assay on SC27B and with TAB165 was “inactive” in each case.
Take `CC(C)C[C@@H](NC(=O)[C@@H](Cc1ccccc1)NC(=O)c1cnccn1)B(O)O`: the Potency was 112 nM (active) with AA1029; 112 nM (active) in the assay with ATS95; 112 nM (active) in the assay on C2A; 757 nM (active) in the assay on CP211; 675 nM (active) in the assay on CP215; 112 nM (active) with CP217. Further, the Potency in the assay with CP250 was 126 nM (active); with CP252, 89.1 nM (active); in the assay with CP256, 141 nM (active); in the assay on CP260 it was 100 nM (active); with CP262, 120 nM (active); in the assay on CP265, 141 nM (active). Besides, the Potency in the assay with CP291 is 151 nM (active); in the assay on CP315, 379 nM (active); in the assay with Dd2, 112 nM (active); in the assay with FAB9 it was 141 nM (active); in the assay with ICS it was 44.7 nM (active); with N140, 100 nM (active). For the same compound, the Potency is 141 nM (active) in the assay with SC27B and 70.8 nM (active) with TAB165.
Turning to `CC1(C)OC[C@@H]2O[C@@]3(C(=O)O)OC(C)(C)O[C@@H]3[C@@H]2O1`, the Potency result with AA1029, with ATS95, in the assay with C2A, in the assay with CP211, in the assay with CP215 and in the assay on CP217 was “inactive” each time. Besides, the Potency result in the assay on CP250, in the assay on CP252, in the assay on CP256, with CP260, with CP262 and with CP265 was “inactive” throughout. In addition, the Potency result with CP291, in the assay on CP315, with Dd2, with FAB9, in the assay on ICS and in the assay on N140 was “inactive” in each case. Besides, the Potency entry in the assay on SC27B and with TAB165 was “inactive” in each case.
Regarding `CC1(C)C2CC[C@]1(C)[C@@H](O)C2`, the Potency result in the assay with AA1029, in the assay on ATS95, in the assay on C2A, in the assay with CP211, in the assay on CP215 and with CP217 was “inactive” throughout. In addition, the Potency result with CP250, in the assay on CP252, with CP256, with CP260, in the assay with CP262 and in the assay with CP265 was “inactive” each time. In addition, the Potency entry in the assay on CP291, in the assay on CP315, with Dd2, in the assay on FAB9, in the assay with ICS and in the assay with N140 was “inactive” each time. Besides, the Potency result in the assay on SC27B and in the assay on TAB165 was “inactive” throughout.
Regarding `O=C1NC(=O)C2C3C=CC(C3)C12` (stereo not given), the Potency entry in the assay on AA1029, in the assay with ATS95, in the assay on C2A, with CP211, in the assay with CP215 and in the assay with CP217 was “inactive” throughout. In addition, the Potency result in the assay with CP250, in the assay with CP252, in the assay on CP256, with CP260, in the assay with CP262 and in the assay on CP265 was “inactive” throughout. Also, the Potency entry in the assay on CP291, in the assay with CP315, in the assay on Dd2, with FAB9, in the assay on ICS and in the assay on N140 was “inactive” each time. Further, the Potency result with SC27B and with TAB165 was “inactive” in each case.

The record behind these values is PubChem BioAssay (NCATS).
